Results taken from PubChem BioAssay AID588727 (Southern Research Specialized Biocontainment Screening …, 2011).
Out of some 350,000 compounds screened, about 450 (0.13%) were called active. The rule behind the calls is not given here. The list is a sample of the results. Entries with a potency or affinity are not part of this list.

assay: inhibitors of VEEV TC-83 cytopathic effect, confirmation, Vero cells (AID 588727); conditions: VEEV TC-83 cytopathic effect inhibition, at 20 µM; hits give high values unless noted

Row | Compound | inhibition
1 | CC(C)c1ccc(NC(=O)CN2C(=O)NC3(CCCC3)C2=O)cc1 | inactive
2 | CCOC(=O)C1CCCN(C(=O)c2cc3cc4ccc(OC)cc4nc3o2)C1 (stereo unspecified) | 1.72% (inactive)
3 | Cc1ccc(N2C(=O)N3[C@H]4c5ccccc5OC[C@@H]4[C@@H](c4ccccc4)[C@@]3(C)C2=O)cc1 | 0.66% (inactive)
4 | CN(CC(=O)Nc1cccc(F)c1)C(=O)CCc1nc2cc(S(=O)(=O)N3CCOCC3)ccc2n1C | 0.55% (inactive)
5 | CC(C)Oc1ccc(CSc2nnc3n(C)c(=O)c4c5c(sc4n23)CCCC5)cc1 | inactive
6 | CCCCNC(=O)COC(=O)c1ccc(SC)cc1OC | 2.58% (inactive)
7 | CC(=O)Nc1ccc(S(=O)(=O)N2CCC(NC(=O)C(Cc3cccc(F)c3)NC(C)=O)CC2)cc1 (stereo unspecified) | 0.28% (inactive)
8 | COc1ccc(C(=O)N/N=C/C23CC[C@@H](O)CC2(O)CC[C@@H]2[C@@H]3CCC3(C)C(C4=CC(=O)OC4)CCC23O)cc1 (stereo partly specified) | 42.5% (inactive)
9 | C[C@H]1CC[C@@H]2[C@@H](C)[C@H]3[C@H](C[C@H]4[C@@H]5CC=C6C[C@@H](O[C@@H]7O[C@H](CO)[C@H](O)[C@H](O[C@@H]8O[C@H](CO)[C@@H](O)[C@H](O)[C@H]8O)[C@H]7O[C@@H]7O[C@@H](C)[C@H](O)[C@@H](O)[C@H]7O)CC[C@]6(C)[C@H]5CC[C@]34C)N2C1 | inactive
10 | C[C@]12CCC3C(CCC4=CC(O)CC[C@@]43/C=N/O)C1(O)CCC2C1=CC(=O)OC1 (stereo partly specified) | 27.9% (inactive)
11 | CC(=O)[C@@]1(O)CCC2C3CC[C@H]4C[C@@H](O)CC[C@]4(C)C3CC[C@@]21C (stereo partly specified) | 6.31% (inactive)
12 | COc1cc(C(=O)N/N=C/C23CC[C@@H](O)CC2(O)CC[C@@H]2[C@@H]3CCC3(C)C(C4=CC(=O)OC4)CCC23O)ccc1O (stereo partly specified) | 7% (inactive)
13 | CC12CC[C@H]3[C@@H](CCC4(O)C[C@H](O)CCC34/C=N/NC(=O)c3ccc(O)cc3)C1(O)CCC2C1=CC(=O)OC1 (stereo partly specified) | 0.73% (inactive)
14 | CC(=O)O[C@@H]1CC[C@]2(C)C3CC[C@@]4(C)C(C[C@@H](O)[C@@H]4O)C3[C@@H](OC(C)=O)C[C@H]2C1 (stereo partly specified) | 0.36% (inactive)
15 | CCOc1ccc(N2CC(C(=O)Nc3cccc(C(=O)NC4CC4)c3)CC2=O)cc1 (stereo unspecified) | 1.22% (inactive)
16 | Cc1ccccc1OCC(=O)Nc1ccc(N2CCOCC2)cc1N1CCOCC1 | 6.68% (inactive)
17 | COc1ccc(C2(C)NC(=O)NC2=O)cc1OC (stereo unspecified) | inactive
18 | COc1ccc(OC(C)c2ccc(C#N)c(=O)[nH]2)cc1 (stereo unspecified) | 1% (inactive)
19 | Cc1cc(=O)[nH]c(SCn2nnc3ccccc3c2=O)n1 | 0.62% (inactive)
20 | COc1ccc(S(=O)(=O)c2c(O)c3ccc(C(=O)Nc4ccccc4Cl)cc3[nH]c2=O)cc1 | 0.45% (inactive)
21 | O=C1COc2ccc(C(=O)COC(=O)c3ccc(S(=O)(=O)C(F)F)cc3)cc2N1 | 3.01% (inactive)
22 | COc1cc(/C=N/NC2=NS(=O)(=O)c3ccccc32)cc(OC)c1OC | 0.18% (inactive)
23 | CC12CC[C@H]3[C@@H](CCC4(O)C[C@H](O)CCC34/C=N/NC(=O)c3ccccc3Cl)C1(O)CCC2C1=CC(=O)OC1 (stereo partly specified) | 2.51% (inactive)
24 | C[C@]12CC[C@H]3[C@@H](CC[C@]4(O)C[C@@H](O)CC[C@]34C=O)[C@@]1(O)CC[C@@H]2C1=CC(=O)OC1 | 24.6% (inactive)
25 | Fc1ccc(-c2nnc(Cc3ccc(Cl)cc3)o2)cc1 | inactive
26 | Cc1ccc(OCCSc2nc(N)cc(N)n2)cc1 | 3.61% (inactive)

Row | Compound | inhibition
27 | O=C(c1ccc(F)cc1)c1ccc(-c2ccc(F)cc2)nc1 | 1.5% (inactive)
28 | Cc1cc(C)c2nc(N(CCCN(C)C)C(=O)c3ccc4c(c3)OCCO4)sc2c1 | 11.7% (inactive)
29 | COc1ccc(Cl)c2sc(N(CCN(C)C)C(=O)c3ccc4c(c3)OCCO4)nc12 | 3.95% (inactive)
30 | CN(Cc1ccccc1)C(=O)CN(C)S(=O)(=O)c1ccc(F)cc1 | 0.12% (inactive)
31 | COc1ccc2cc(-c3cc(C(=O)OCC(=O)Nc4c(C)n(C)n(-c5ccccc5)c4=O)c4ccccc4n3)ccc2c1 | inactive
32 | Cc1c(NC(=O)COC(=O)c2cc(-c3cccc4ccccc34)nc3ccccc23)c(=O)n(-c2ccccc2)n1C | 2.81% (inactive)
33 | CC(C)[C@H](NC(=O)C1CC(=O)N(c2ccc3c(c2)OCCO3)C1)C(=O)NC1CCCC1 (stereo partly specified) | 3.54% (inactive)
34 | O=C(CSc1nnc(-c2ccccc2Br)o1)N1CCOCC1 | 0.96% (inactive)
35 | Cc1ccc(CC2SC(=O)NC2=O)cc1Cl (stereo unspecified) | 4.25% (inactive)
36 | Nc1ccc(CC2SC(=O)NC2=O)cc1 (stereo unspecified) | 0.36% (inactive)
37 | O=C1NC(=O)C(Cc2cccc(Oc3ccccc3)c2)S1 (stereo unspecified) | 0.8% (inactive)
38 | Cc1ccccc1N1C(=O)C(Cc2ccc(F)cc2)S/C1=C(\C#N)C(N)=O (stereo unspecified) | 0.67% (inactive)
39 | COc1ccc(/C=C(/NC(=O)c2ccccc2)C(=O)N2CCCC2)cc1 | 1.46% (inactive)
40 | CCN(Cc1ccccc1)C(=O)c1ccc(N(C)S(=O)(=O)c2ccc(C)cc2)cc1 | 10.1% (inactive)
41 | CC(=O)NC1=NN(C(C)=O)C(c2ccc(C)cc2)S1 (stereo unspecified) | 0.39% (inactive)
42 | Cc1[nH]c2ccccc2c1/C=N/NC(=O)c1cccc(F)c1 | 4.66% (inactive)
43 | CCOC(=O)CNC(=O)CSc1nc(C(C)C)nc2c1cnn2-c1ccccc1 | 8.46% (inactive)
44 | COc1ccc(-c2cc(=O)oc3cc(OC(C)C(=O)NCCCn4ccnc4)ccc23)cc1 (stereo unspecified) | 1.83% (inactive)
45 | CCn1c(=O)c2[nH]c(SC)nc2n(CC)c1=O | 1.13% (inactive)
46 | CCCc1nc2c(=O)n(C)c(=O)[nH]c2n1CCC | 0.72% (inactive)
47 | COc1ccccc1-c1ccc2c(c1)O[C@@H](CN(C)C(=O)Nc1cccc(F)c1)[C@H](C)CN([C@H](C)CO)S2(=O)=O | 5.59% (inactive)
48 | O=C(N/N=C(/CC(=O)c1cccs1)C(F)(F)F)c1ccc(O)cc1 | 0.06% (inactive)
49 | O=C(N/N=C(\CC(=O)c1cccs1)C(F)(F)F)c1cccnc1 | inactive
50 | CCOCCn1c(CN2CCN(c3cccc(Cl)c3)CC2)nc2c1c(=O)n(C)c(=O)n2C | inactive
51 | COc1ccc(N2CCN(C(=O)c3cc(=O)c4cc(Cl)ccc4o3)CC2)cc1 | 0.39% (inactive)
